Compound activity deposited in PubChem BioAssay by The Scripps Research Institute Molecular Screening Center.
TEAD-YAP block – TEAD-YAP interaction inhibition. HEK-TIYL cells, TEAD-Gal4/YAP UAS-luciferase luminescence. inhibition, % at 9.12 µM. actives 1.4% (n = 640,000); in the data active = inhibition above about 32%;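 also: 0% = median of test compound wells and 100% = reference inhibitor wells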
GPR151 ag – activators of human GPR151; actives 1% (n = 650,000); AID 1508602; Q8TDV0; activation, % at 11.2 µM; PathHunter beta-arrestin GPR151 cells, luminescence; in the data active = activation above about 4.9%;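 also: 0% = median of compound wells and 100% = cells with positive control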
FBW7 activator – activators of human E3 ligase FBW7. AlphaScreen FBW7–phospho-cyclin E peptide binding, activator screen. AID 1259310. actives 0.13% (n = 650,000). normalized activity (activation), % at 26.1 µM. Q969H0; in the data active = normalized activity above about 1.9%;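 also: purified mutant Fbw7 with reduced substrate affinity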
MITF inh – blocks human microphthalmia-associated transcription factor | O75030 | AlphaScreen MITF homodimerization, bead proximity signal | inhibition, % at 2.6 µM | actives 0.91% (n = 650,000); in the data active = inhibition above about 50%;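 also: 0% = vehicle wells with protein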
Target sequence (O75030 whole entry, looked up): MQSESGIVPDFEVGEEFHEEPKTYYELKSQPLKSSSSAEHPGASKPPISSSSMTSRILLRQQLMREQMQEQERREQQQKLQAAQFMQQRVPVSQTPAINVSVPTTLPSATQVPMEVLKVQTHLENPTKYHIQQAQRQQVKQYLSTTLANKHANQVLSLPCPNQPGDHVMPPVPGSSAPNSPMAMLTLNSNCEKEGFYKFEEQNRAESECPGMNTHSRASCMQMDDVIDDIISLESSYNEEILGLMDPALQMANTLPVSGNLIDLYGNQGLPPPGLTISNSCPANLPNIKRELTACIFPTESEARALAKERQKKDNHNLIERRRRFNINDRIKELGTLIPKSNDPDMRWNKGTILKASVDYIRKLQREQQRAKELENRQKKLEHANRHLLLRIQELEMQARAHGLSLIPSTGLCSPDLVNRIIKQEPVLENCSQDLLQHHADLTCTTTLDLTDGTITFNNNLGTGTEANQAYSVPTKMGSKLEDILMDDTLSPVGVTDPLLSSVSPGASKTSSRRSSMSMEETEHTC
Starred values were filed as active, the others as inactive; ! = not active in a repeat. An excerpt weighted towards active compounds, which were near 3.4% of everything screened.

SMILES	TEAD-YAP block	GPR151 ag	FBW7 activator	MITF inh
CCCNc1cc(Nc2ccccn2)nc(N)n1	33.8*	-1.2	0.0	-9.1
COc1ccc(C)cc1NC(=O)CN1CCN(CC(=O)Nc2ccc(F)cc2)CC1	-4.0	0.3	0.2	3.0
COc1ccc2oc(=O)c(C(=O)Nc3cc(C)ccn3)cc2c1	33.9*	1.4	-0.1	-5.0
COc1ccc(CCNc2cc(Nc3nccc4ccccc34)nc(N)n2)cc1	-0.1	0.8	0.1	1.0
Cn1c(Nc2nc(Nc3ccc4c(c3)OCO4)c3[nH]cnc3n2)nc2ccccc21	-7.7	1.1	14.1*	-0.5
COCCOC(=O)C1=C(C)NC(C)=C(C(=O)OCCOC)C1c1cn(-c2ccccc2)nc1-c1ccc(Br)cc1	-4.5	0.2	0.0	-5.4
Cc1ccc(OCCN2CCNCC2)c(C)c1	-5.8	0.2	-0.2	44.1
CCOc1ccc(NC(=O)c2ncn[nH]2)cc1	39.4*	-0.1	-0.1	-0.3
O=c1c(-c2ccccc2)c(N2CCN(Cc3ccccc3)CC2)c1=O	10.0	4.6	-0.2	6.5
O=[N+]([O-])c1cc(Cl)c2oc(-c3ccc(O)cc3)nc2c1	54.7*	-0.3	-0.1	-5.0
Cc1c(NS(=O)(=O)c2ccc3ccccc3c2)cccc1[N+](=O)[O-]	-0.1	0.8	0.0	1.7
O=C1N[C@H](Cc2ccccc2)C(=O)N2CCN(C(=O)c3ccccc3)C[C@H]12	5.3	0.3	-0.1	2.9
Cc1ccc(S(=O)(=O)N2CCC(O)(c3cccnc3)CC2)cc1	-0.8	-1.0	-0.3	32.5
FC(F)(F)C(Oc1nc(Nc2cccc3ccccc23)nc(OC(C(F)(F)F)C(F)(F)F)n1)C(F)(F)F	11.3	-0.3	-0.1	3.1
CCOC(=O)c1ccc(Nc2ccc([N+](=O)[O-])c3nonc23)cc1	2.5	1.9	1.9*	12.4
CSc1sccc1/C=N/Nc1ccc([N+](=O)[O-])cc1	-19.0	-1.2	2.1*	11.3
CC(C)(C)NCCOCCOc1ccc(Cl)cc1	-1.1	0.5	-0.1	36.5
Cc1cc(C(=O)NNC(=O)C(O)(c2ccccc2)c2ccccc2)cs1	2.1	0.6	1.9*	3.6
COc1ccc(CN2CCN(Cc3ccccc3)C(CCO)C2)c(F)c1 (stereo not drawn)	17.2	-0.2	0.0	-2.2
COc1ccc(-c2cc(=O)c3ccc(O)cc3o2)cc1	55.7*	-2.7	0.1	-1.3
O=C(NC12CC3CC(CC(C3)C1)C2)c1cc([N+](=O)[O-])ccc1Cl	19.6	-0.7	-0.1	10.6
COc1cc(/C=N/NC(=O)OC(C)(C)C)ccc1O	-30.7	0.4	0.0	3.2
Cc1ccc2nc(-c3cccc(-c4nc5ccc(C)cc5o4)c3)oc2c1	-45.9	-0.5	-0.1	-10.6
CCOc1ccc(NC(=O)c2ccc(F)c(S(=O)(=O)N3CCCC3)c2)cc1	36.9*	0.2	0.1	27.9
CC(=O)c1cccc(-c2nc(NC3CCN(Cc4ccccc4)CC3)c3ncn(C(C)C)c3n2)c1	73.2*	0.6	-0.1	-2.5
SMILES	TEAD-YAP block	GPR151 ag	FBW7 activator	MITF inh
Cc1ccccc1Cc1c(C)nc2c(C(=O)N3CCN(c4cccc(Cl)c4)CC3)cnn2c1C	4.2	2.9	0.1	6.5
Cc1ccc(-c2cccc3cnc(Nc4cccc(C(=O)NC5CC5)c4)nc23)cn1	32.5*	1.3	0.4	30.3
CC(=O)c1ccc(S(=O)(=O)N(C)CC(=O)/C=C2/N(C)c3ccccc3C2(C)C)cc1	38.5*	0.8	0.1	4.2
CC1=C(C(=O)OC(C)C)C(c2ccncc2)C2=C(CC(c3ccccc3)CC2=O)N1 (stereo not drawn)	9.4	0.2	2.1*!	8.0
CCSCCOC(=O)C1=C(C)NC2=C(C(=O)CCC2)C1c1ccc(Br)cc1 (stereo not drawn)	6.6	-1.7	2.0*	5.3
CC(=O)CCCC(C)CCCC(C)CCCC(C)C (stereo not drawn)	-5.6	2.0	0.2	-1.3
CCOC(=O)c1c(N)sc(C)c1-c1cccc(Cl)c1	1.8	0.2	-0.1	2.4
COCCn1c(O)c(C=Nc2nc3ccccc3nc2N2CCCC2)c(=O)[nH]c1=S	2.0	-0.1	-0.1	3.9
Cc1ccc(NC(=O)CN2C(=O)CCC2=O)c(C(=O)c2ccccc2)c1	3.0	-1.4	0.1	-15.1
CCOc1cc2c(cc1OCC)C1C(C(=O)N(CC)CC)c3ccccc3C(=O)N1CC2 (stereo not drawn)	31.9*	0.3	0.2	12.4
O=C(NC1CCC(CC2CCC(NC(=O)c3ccncc3)CC2)CC1)c1ccncc1 (stereo not drawn)	32.3*	-0.3	0.3	-9.4
COc1cccc(-c2cnc3c(Nc4ccccc4)nccn23)c1	8.2	-1.6	0.1	11.0
COc1ccc(CCNc2nc(Nc3ccc4ncccc4c3)nc3nc[nH]c23)cc1	50.3*	0.0	0.1	15.4
O=C(Nc1ccccn1)c1cc2ccccc2o1	70.5*	-9.6	-0.2	10.8
Cc1ccccc1CN1C(=O)CSc2ccc(C(=O)N3CCN(c4ccccn4)CC3)cc21	44.9*	3.2	-0.1	4.0
COC(=O)c1ccc(C(=O)OC)c(S(=O)(=O)Nc2cc(OC)c(Cl)cc2OC)c1	44.6*	-1.8	0.3	9.7
CNC(=O)c1cc(F)c(F)cc1Nc1cc(Nc2ccc(N3CCOCC3)cc2OC)ncc1C(F)(F)F	5.7	0.4	0.0	-1.1
c1ccc(CNc2nc(Nc3ccc(N4CCOCC4)cc3)nc3c2ncn3-c2ccsc2)cc1	-10.4	3.1	0.3	20.9
O=C1N[C@H](CO)C(=O)N2CCN(C(=O)c3ccccc3)C[C@H]12	5.5	-3.9	0.7	-11.6
O=C(Nc1ccc(-c2nc3ccccc3o2)cc1)c1cc([N+](=O)[O-])ccc1Cl	9.1	0.5	-0.3	10.7
CCN(CC)CCOCCOc1cccc2ccccc12	1.5	0.7	0.1	0.7
CC(=O)c1ccc(C(=O)NCCOc2ccccc2)cc1	67.8*	-4.9	0.8	0.1
NC(=O)c1ccc(NC(=O)CCl)cc1	-0.2	-1.8	-0.1	1.6
COCCCNC(=O)c1ccc(C)c(Cl)c1	-2.5	1.4	1.2	11.3
CCc1cc2cc3c(cc2nc1SCC(=O)NC(C)(C)C)OCCO3	46.6*	-0.7	0.1	10.1
SMILES	TEAD-YAP block	GPR151 ag	FBW7 activator	MITF inh
Cc1cc(C)c2cc(C)c3nn(CCN(C)C)c(=O)n3c2c1	41.2*	-0.2	0.8	19.9
CCOc1ccc2ccccc2c1/C=N/NC(N)=S	40.3*	-0.9	-0.1	-16.7
CCOC(=O)c1ccc(NC(=O)c2ccc(Cl)c(S(=O)(=O)N3CCOCC3)c2)cc1	72.6*	3.1	-0.1	10.9
O=C1c2ccccc2C(=O)N1/N=C/c1ccc(O)c(O)c1O	-5.1	1.1	-0.5	91.9*
CCc1nc(SCC(=O)c2ccc(OC)c(C)c2)n[nH]1	-7.8	-0.9	-0.1	2.0
FC(F)(F)c1cccc(CNc2ncnc3nc(N4CCc5ccccc5C4)[nH]c23)c1	-9.2	-0.8	0.5	5.0
COC(=O)c1ccccc1NC(=O)Nc1ccc(Cl)cc1	3.0	-1.5	0.0	20.7
Cc1ccc(CNc2c(-c3ccccc3)c(=O)c2=O)cc1	-7.9	-0.8	0.0	-0.9
Cn1c2c(c3ccccc31)CC/C2=N\OC(=O)CCl	-19.1	0.8	0.0	0.9
O=C(CN1CCN(CC(=O)c2ccc(O)c(O)c2)CC1)Nc1ccccc1Cl	7.0	0.7	-0.2	89.4*
COc1ccc(NCC(O)Cn2c3ccccc3c3ccccc32)cc1 (stereo not drawn)	51.4*	-0.6	-0.1	12.9
